Each structure is given as a SMILES string. Out of some 2,800 compounds screened, fewer than 10 were called active. Not shown: some 7% with an inconclusive outcome. Calls come from the whole dose curve; as a rule, active = well fitted inhibition curve with a large enough effect; inconclusive = small, poorly fitted or top-dose-only effect; inactive = no such curve, though single readings can be large or run the other way. The list is a sample of the results. Entries that show only a call come without a potency.
Potency is the fitted concentration of half-maximal effect.

Metallo-beta-lactamase type 2 (Klebsiella pneumoniae), sequence (C7C422 whole entry, looked up): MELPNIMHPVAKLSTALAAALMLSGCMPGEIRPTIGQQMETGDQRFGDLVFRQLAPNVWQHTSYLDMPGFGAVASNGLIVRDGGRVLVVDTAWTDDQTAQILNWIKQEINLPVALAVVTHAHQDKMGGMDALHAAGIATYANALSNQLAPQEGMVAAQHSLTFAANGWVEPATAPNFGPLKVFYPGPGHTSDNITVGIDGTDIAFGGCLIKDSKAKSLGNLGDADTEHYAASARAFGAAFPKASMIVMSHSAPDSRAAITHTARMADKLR

This experiment has as its target Metallo-beta-lactamase type 2 (Klebsiella pneumoniae) (UniProt C7C422). Briefly: qHTS to identify inhibitors of the New Delhi Metallo-beta-lactamase (NDM): Nitrocefin screen against the machine-based learning selections. The conditions noted are these: NDM-1 enzyme, nitrocefin hydrolysis, absorbance 485 nm; series mostly up to 38.4 µM. An excerpt: Assay Submitter (PI): James Inglese Ph.D., Patricia Dranchak Ph.D., Mahesh Aitha Ph.D. Assay Development and Screening Technology Laboratory (ADST) National Center for Advancing Translational Sciences (NCATS), Rockville, MD National Institute of Health (NIH), Bethesda, Maryland The metallo-beta-lactamases (MBL) are a main antibiotic resistance mechanism evolved by bacteria. There is an urgent clinical need for MBL inhibitors to mitigate this growing threat. To support a machine-based learning study, qHTS has been used to experimentally test inhibitors identified by prediction tools.
PROTOCOL TABLE (as described by Inglese et al., 2007) SEQUENCE No. (e.g., 1, 2, 3, etc.); […] (e.g., enzyme, Incubation, Reagent, etc.); VALUE; DESCRIPTION Primary Screen 1; NDM-1; 4 uL of 3 nM enzyme [2 nM final] in 50 mM HEPES (pH 7.0), 1 uM […], 0.01% Tween20; Use BioRaptr to dispense into two sets of Aurora black, clear bottom high base 1536-well plates 2; Compounds; 23 nL; Use Pin Tool (Wako) to transfer DMSO control and library compounds in DMSO 3; Incubate; >30 min 4a; Reagent; 2 uL of 50 uM nitrocefin [16.7 uM final] to one set of assay plates 4b; Reagent; 2 uL of 150 uM meropenem [50 uM final] to second set of assay plates 5a; Incubate; 15 min 5b; Incubate; 30 min 6a; Detector; Absorbance at 485 nm (bandwidth = 5 nm, 25 flashes/well) on Tecan Infinity 6b; Detector; Absorbance at 300 nm (bandwidth = 5 nm, 25 flashes/well) on Tecan Infinity NOTES (numbers refer to sequence above) 1; Column 1 of each plate received assay buffer without enzyme and columns 2-48 received enzyme for a final assay concentration of 2 nM. 2; Control plate contained DMSO in columns 1, 2, 3, and 4. 3; Compound interaction with enzyme. 4; Nitrocefin and meropenem substrates were prepared in the same assay buffer as step 1 for a final assay concentration of 16.7 uM and 50 uM, respectively, and added to all wells across respective sets of assay plates. 5; Default reader settings were applied for absorbance read at 485 nm (nitrocefin) or 300 nm (meropenem), bandwidth = 5 nm, 25 flashes/well. References: Inglese J, Shamu CE, Guy RK. 2007. Reporting data from high-throughput screening of small-molecule libraries. Nat Chem Biol. doi:10.1038/nchembio0807-438 Yasgar A, Shinn P, Jadhav A, Auld D, Michael S, Zheng W, Austin CP, Inglese J, Simeonov A. 2008. Compound Management for Quantitative High-Throughput Screening. J Lab Autom 13:79 - 89. doi:10.1016/j.jala.2007.12.004
As for `Cc1cnc(C(=O)N2CCCC(c3nc(-c4cccnc4)no3)CCNC(=O)CC2)cn1` (stereo not drawn), the Potency result was “inactive”.

Consider `COc1ccc(-c2cnc3[nH]cc(CC(=O)Nc4ccncc4)c3c2)cc1`, for which the Potency entry was “inactive”.

Regarding `CCO[C@H]1C[C@@H](O)C12CCN(C(=O)c1cc(S(N)(=O)=O)ccc1F)CC2`, the Potency result is “inactive”.

On to `O=C(CCCc1ccccc1)N[C@@H]1CN(c2ccncn2)C[C@H]1CO`, for which the Potency entry is “inactive”.

For `O=C(O)[C@]12CCCN[C@@H]1CCN(Cc1cnc(-c3ccccn3)nc1)C2`, the Potency entry was “inactive”.

`O=C1CO[C@H]2CN(c3nccc(C(F)(F)F)n3)C[C@H]2N1Cc1ccc(F)cc1`: the Potency result was “inactive”.

For `O=C1Nc2cc(Cl)ccc2C(=O)N2CCN(C(=O)c3ccccc3)C[C@H]12`, the Potency entry is “inactive”.

For the compound `Cn1cc(C(NC(=O)c2ccc3c(c2)ncn3CCO)C2CC(O)C2)cn1` (stereo not drawn), the Potency entry was “inactive”.

Regarding `CCN(CC)C(=O)C[C@@H]1c2nc(NC(=O)N3CCOCC3)sc2C[C@@H]2[C@](C)(CO)[C@H](O)CC[C@]21C`, the Potency entry was “inactive”.

Regarding `COc1cccc(-c2cccc(CCOc3cnc4c(ccn4CC(=O)O)c3)c2)c1`, the Potency entry was “inactive”.

On to `COc1cc(=O)n2c(c1C(=O)NC1CCCCCC1)CCCC2`, for which the Potency result was “inactive”.

For the compound `Cc1c(CN2C[C@@H](COc3ccccc3)[C@H](C(N)=O)C2)cnn1C`, the Potency result was “inactive”.

Consider `CCOC(=O)C[C@@H]1C[C@@H](C(C)C)[C@H](CNC(=O)c2ccc(C#N)cc2)C=C1C`, for which the Potency result is “inactive”.

With `COc1cc(CNC(=O)CCC2CCN(S(=O)(=O)c3ccccc3)CC2)cc(OC)c1`, the Potency result is “inactive”.

In the case of `CN1CCCC1c1nc(C2CN(C(=O)c3ccsc3)C2)no1` (stereo not drawn), the Potency entry was “inactive”.

In the case of `Cc1cncc(C(=O)N2CC[C@@H](c3ccc4ccccc4c3)[C@H](O)C2)c1`, the Potency result was “inactive”.

Consider `CCC1=C(C(=O)OC)C(c2ccccc2OC)N2C(CC(=O)N3CC(C)OC(C)C3)=CSC2=N1` (stereo not drawn), for which the Potency entry was “inactive”.

Consider `Cn1c(CO[C@H]2CN(C(=O)c3cccnc3)C[C@H]2F)nc2ccccc21`, for which the Potency entry was “inactive”.

As to `C[S+](=O)([O-])Nc1cccc(-c2cc(-c3cccnc3)c3cncn3c2)c1`, the Potency result was “inactive”.

`O=c1ncn(Cc2ccccc2)c2ccc(-c3ccc(O)c(F)c3)nc12`: the Potency entry was “inactive”.

On to `Oc1ccccc1CN1CCOC[C@H]1c1ncc(-c2cccc(Cl)c2)[nH]1`, for which the Potency result is “inactive”.

Turning to `COc1ccc(OC)c(CN2CCC3(CC2)Nc2ccccc2NC3=O)c1`, the Potency entry was “inactive”.

Consider `CCOCCn1nc(C)cc1C(=O)N1C[C@@H](C)[C@](O)(C2CC2)C1`, for which the Potency entry is “inactive”.

As for `NC(=O)C1CCCN(CCNc2cc(-c3ccccc3)nc3ccnn23)C1` (stereo not drawn), the Potency entry is “inactive”.

Regarding `COC(=O)[C@H](NC(=O)[C@@H]1C[C@@H](NC(=O)c2ccncc2)CCN1S(=O)(=O)c1ccc(OC)cc1)C(C)C`, the Potency entry was “inactive”.

Consider `O=C(c1ccoc1)N1CCCn2cc(-c3ccccc3)nc21`, for which the Potency result was “inactive”.

`c1cncc(-c2cnc([C@@H]3COCCN3Cc3ncc[nH]3)[nH]2)c1`: the Potency entry was “inactive”.

For the compound `O=C(Cc1c[nH]c2ncc(-c3ccccc3F)cc12)NCc1cccnc1`, the Potency result is “inactive”.

Turning to `O=C(N[C@@H]1CCN(Cc2cccc3nonc23)C[C@H]1O)c1cccnc1`, the Potency result was “inactive”.

Consider `CS(=O)(=O)N[C@H]1C[C@H]2C(=O)Nc3ccc(-c4ccc5c(c4)OCO5)cc3C(=O)N2C1`, for which the Potency entry was “inactive”.

As for `O=C(NC1CC(=O)N(CCc2cccc(Cl)c2)C1)c1ccsc1` (stereo not drawn), the Potency entry is “inactive”.

As for `Cc1ccc(C)c(-c2cc(C(=O)N3CCCC3c3nncn3C(C)C)[nH]n2)c1` (stereo not drawn), the Potency entry was “inactive”.

Consider `Cc1ccc2nc(C)cc(C(=O)N3CCC(c4cc(CC(=O)O)[nH]n4)CC3)c2c1`, for which the Potency was 9.45 µM (active).

Turning to `COC(=O)c1ccc2nc(C[C@@H]3C[C@@H](C(C)C)[C@H](CN(C)C)C=C3C)[nH]c2c1`, the Potency entry is “inactive”.

Consider `Cn1ccc2c(C(=O)NCCc3cnc[nH]3)nc(-c3cccnc3)cc21`, for which the Potency result is “inactive”.

Regarding `C[C@@H](c1ccccc1)N1C(=O)[C@@H]2CN(C(=O)c3ccco3)CCN2C1=O`, the Potency result is “inactive”.

Consider `Cc1nnc(-c2cc(N3CCN(c4ccccn4)CC3)ccn2)n1C1CCCCC1`, for which the Potency entry was “inactive”.

`O=S(=O)(c1ccc(F)cc1)N1CCCC(Cc2noc(-c3cnccn3)n2)C1` (stereo not drawn): the Potency result is “inactive”.

Take `Cc1cccc(N(CC(=O)N[C@H]2CC[C@H]2NC2CCCC2)S(C)(=O)=O)c1`: the Potency result was “inactive”.

For `NC(=O)CCNC(=O)C1=C[C@@H](NC(=O)c2cccs2)[C@@H](O)[C@H](O)C1`, the Potency entry is “inactive”.

For the compound `COCc1cc(C[C@@H]2CC[C@H](O)[C@@H](CNS(=O)(=O)c3ccccc3)O2)no1`, the Potency result is “inactive”.

For the compound `Cc1ccc(O)c(CN2CC[C@@H](c3ccc(F)cc3)[C@H](O)C2)c1`, the Potency entry is “inactive”.

As for `CC1(C)CN(C(=O)c2ccccc2Oc2ccccc2)CC1(C)O` (stereo not drawn), the Potency result was “inactive”.

In the case of `CN1C(=O)CC(C(=O)O)C12CCN(C(=O)CCc1cccnc1)CC2` (stereo not drawn), the Potency entry was “inactive”.

Take `COc1ccc2c(c1)nc1n2[C@@H](CNC(=O)c2ccncc2)COC1`: the Potency result was “inactive”.

Take `CC1(C(=O)NCCc2ccccn2)CCc2cnc(NCc3ccccc3)nc21` (stereo not drawn): the Potency entry was “inactive”.

`CN(C)Cc1cn(C[C@H]2C[C@@H](NC(=O)c3nc4ccccc4s3)[C@H](O)[C@@H]2O)nn1`: the Potency result is “inactive”.

Consider `CCn1cnnc1CC1CCN(C(=O)NC)C1` (stereo not drawn), for which the Potency entry is “inactive”.
